Screening results as filed in PubChem.
This is a sample that favours compounds with a hit; in the whole collection about 1.9% have one here.
Menin MLL FP TR = displaces Texas Red mutant MLL peptide from human menin | O00255 | Menin + Texas Red MLL mutant peptide, fluorescence polarization | Potency, µM (titrated, usually from 61.6 µM), inactives show top-dose FP activity change, negative = inhibition, usual class: inhibitors | 0.23% of 270,000 active | AID 1768; active = well fitted inhibition curve with a large enough effect in the polarisation, with a control signal flat, not every such curve was filed as active; inconclusive = small, poorly fitted or top-dose-only effect, or effect the other way, or a change in a side signal; inactive = no such curve, though single readings can be large or run the other way; the % refers to the polarisation; note: potency is the fitted concentration of half-maximal effect; % of control where 0% means no effect
PINK1 modulator = PINK1 expression modulation | Potency, µM (titrated, usually from 76.6 µM), for inactives: top-dose activation (PINK1 increase), hits mostly activators | AID 624263 | PINK1 immunofluorescence, high-content cytometry, 24 h | 0.2% of 410,000 active; active = well fitted activation curve with a large enough effect; inconclusive = small, poorly fitted or top-dose-only effect; cell line not stated here; note: potency is the fitted concentration of half-maximal effect; % of control where 0% means no effect; nearly all actives have a fitted effect of over 65% in size
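Measures PINK1 amount and localization on or inside mitochondria by immunofluorescence. Stable cells get compounds at 5 concentrations for 24 hours before fixation and staining; CCCP controls included.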
Epigenetic reg = epigenetic control regulation, reporter derepression; 0.2% of 280,000 active; Potency, µM (highest dose often 53.9 µM), inactives show top-dose GFP activation, actives largely listed as activators; murine LDR cells, GFP reporter derepression, 30 h; AID 1865; active = well fitted activation curve with a large enough effect; inconclusive = small, poorly fitted or top-dose-only effect; note: potency is the fitted concentration of half-maximal effect; % of control where 0% means no effect; nearly all actives have a fitted effect of over 60% in size
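In this reporter-derepression format, murine cells bearing a silenced integrated CMV-GFP locus incubate with test compound (30 h, 37 C), then are washed and imaged; fluorescent objects of 20–120 um count as induced cells.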
ClpP mod = qHTS Assay for Activators of ClpP | ATP-dependent Clp protease proteolytic subunit (Bacillus subtilis (strain 168)), P80244 | purified B. subtilis ClpP, FRET peptide cleavage, 20 min | Potency, µM (doses to about 57.5 µM), for the others: at the highest dose activity change, negative = active | 1.9% of 340,000 active | AID 651965, 2013; active = well fitted falling curve with a large enough effect; inconclusive = small, poorly fitted or top-dose-only effect; inactive = no such curve, though single readings can be large or run the other way; note: potency is the fitted concentration of half-maximal effect; the source files actives as falling curves though it sought activators and does not explain the sign; nearly all actives have a fitted effect of over 65% in size
Target sequence (P80244 whole entry, looked up): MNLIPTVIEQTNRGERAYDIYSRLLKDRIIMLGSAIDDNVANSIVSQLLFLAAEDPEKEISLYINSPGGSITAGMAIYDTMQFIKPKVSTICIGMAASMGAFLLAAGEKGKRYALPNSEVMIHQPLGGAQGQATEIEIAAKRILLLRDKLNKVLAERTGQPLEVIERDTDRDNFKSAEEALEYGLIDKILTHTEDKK
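Purified B. subtilis ClpP, 10 microg/mL final in Tris/HCl pH8 with KCl, BSA, glycerol and Tween-20, cleaved an Abz/nitrotyrosine-quenched decapeptide. Fluorescence (ex 320, em 430) was read at 0 and 20 min at room temperature. Delta was normalized to 5.8 microM ADEP and DMSO/no-enzyme controls.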
Menin-MLL FL inh = inhibitors of human menin-MLL interaction, wild-type MLL peptide; Fluorescence polarization, fluorescein-MLL peptide displacement from menin; FP activity change, % at 61.4 µM; 290,000 tested, under 10 active; active = well fitted curve in the direction sought with a large enough effect in the polarisation, not every such curve was filed as active; inconclusive = small, poorly fitted or top-dose-only effect, or effect the other way, or a change in a side signal; inactive = no such curve, though single readings can be large or run the other way; the % refers to the polarisation; note: % of control where 0% means no effect
MLL CXXC-DNA inh = MLL CXXC-DNA interaction inhibition; MLL-CXXC / FITC-HOXA9 DNA fluorescence polarization; AID 2662; 0.037% of 290,000 active; Potency, µM (doses to about 115 µM), without a hit: at the highest dose activity change, negative = inhibition, hits mostly inhibitors; active = well fitted inhibition curve with a large enough effect in the polarisation, with a control signal flat, not every such curve was filed as active; inconclusive = small, poorly fitted or top-dose-only effect, or effect the other way, or a change in a side signal; inactive = no such curve, though single readings can be large or run the other way; the % refers to the polarisation; note: potency is the fitted concentration of half-maximal effect
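Steps: dispense CXXC domain solution (7 uM) → pin compounds or unlabeled HOX-A9 DNA control → 5 min ambient → add FLSN-HOX-A9 solution (50 nM) → spin → 30 min ambient → fluorescence polarization. Tris pH 7.5/NaCl/DTT/BSA buffer.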
Starred values were filed as active, the others as inactive; ? = inconclusive; . = no result shown; [ ] = dose if it differs, or a comment.

SMILES | Menin MLL FP TR | PINK1 modulator | Epigenetic reg | ClpP mod | Menin-MLL FL inh | MLL CXXC-DNA inh
Cn1c(C2CCC2)nc2cc(C(=O)N3CCOc4ccccc4C3)cc(NC(=O)C3CCCO3)c21 (configuration not stated) | . | 0.5% | . | . | . | .
Cc1ccc(O)c(NC(=O)c2ccc(Br)c(S(=O)(=O)N3CCCCC3)c2)c1 | . | 39.8µM* | -2.7% | -2.5% | . | .
CCOC(=O)c1sc(C)c2c1NC1(CCCCCC1)NC2=O | -8.3% | 2.9% | 0.0% | ? | -0.9 | -10.8%
N#Cc1nc(-c2ccccc2Cl)oc1N1CCCCC1 | -4.5% | -1.0% | -2.4% | 10µM* | -0.1 | -8.6%
Cc1ccccc1S(=O)(=O)NC1OC(=O)C(Oc2ccccc2)=C1Br (configuration not stated) | ? | 0.8% | 0.0% | . | 0.2 | ?
CCOc1ccccc1N1CCN(C/C=C/c2ccc(N(C)C)cc2)CC1 | -10.8% | 1.5% | -1.8% | 28.2µM* | 3.0 | -3.8%
CCOC(=O)c1sc(NC(=O)CCCCCN2C(=O)c3cccc4cccc(c34)C2=O)nc1C | . | ? | 0.0% | -3.8% | 1.1 | 6.1%
CCNC(=O)C1CCCN(C(=O)c2ccc3c(c2)OCO3)CC1 (configuration not stated) | . | 1.2% | . | -0.7% | . | .
Cc1ccc(NC(=O)CS(=O)CC(=O)NC(C)CCc2ccco2)cc1Cl (configuration not stated) | -17.3% | 8.2% | -2.3% | 28.2µM* | -0.1 | -2.7%
O=C(NC1CC1)[C@@H]1C[C@H](Sc2nc3ccccc3[nH]2)CN1CC1CCCCC1 | . | 0.1% | . | . | . | .
CCCn1c(=O)c2c(C(=O)OCC)cc(-c3ccco3)nc2n(CCC)c1=O | -6.9% | 6.6%[38.3 µM] | 0.1% | 12.6µM* | 5.5 | -2.3%
O=C1/C(=C/c2cccs2)Cc2ccccc21 | 25.7% | 2.1% | 0.1% | -1.9% | 8.6 | 7.4%
CC(C)Cc1nc2cc(NS(=O)(=O)N(C)C)cc(C(=O)N3CC4(C)CC3CC(C)(C)C4)c2n1C (configuration not stated) | . | 0.3% | . | . | . | .
Cc1cccc2sc(NNC(=O)c3ccc(S(=O)(=O)N4CC(C)CC(C)C4)cc3)nc12 (configuration not stated) | ? | 39.8µM* | 1.7% | -1.6% | 0.7 | -4.2%
c1ccc(-c2cc3nc(NCC4CC4)nc(NCC4CCCCC4)c3s2)cc1 | . | -0.2% | . | 20µM* | . | .
Cc1cccn2c(=O)c(C(=O)NC3CCCCC3C)c(O)nc12 (configuration not stated) | . | 11.7% | . | 28.2µM* | . | .
CCCCOc1ccc(-c2nnn(CC(=O)c3c[nH]c4ccccc34)n2)cc1 | 8.91µM* | -0.3% | 1.9% | -17.6% | 10.9 | 29.7%
COc1cc(Nc2nc(SCc3cccc(Cl)c3)nc3ccccc23)cc(OC)c1 | . | 6.5% | -1.3% | 31.6µM* | . | .
Cc1ccc(NC(=O)Cn2c(=O)c(C)nc3ccccc32)cc1 | -0.4% | 4.3% | ? | 0.5% | 13.0 | ?
O=C(CCS(=O)(=O)c1ccc(Cl)cc1)NCCN1C(=O)S/C(=C\c2ccccc2F)C1=O | 1.6% | -1.8% | 1.0% | 28.2µM* | 5.5 | 2.6%
CCOC(=O)C(=Cc1ccc(F)cc1)C(=O)OCC | ? | . | 1.2% | . | 3.0 | -2.3%
Cc1cc(-c2ccc(Cl)cc2)n2nc(N)nc2n1 | 12.9% | 8.5% | -1.0% | 17.8µM* | 1.5 | 1.6%
Cc1cc(C)n2c(-c3ccccc3Cl)nnc2n1 | -9.3% | 0.8% | -0.7% | 28.2µM* | 0.1 | 8.9%
O=C(C[n+]1cccc(Cl)c1)c1ccc(O)c(O)c1 | . | 1.1% | . | 0.4% | . | .
CC(C)CCNC(=O)c1cn(CC(C)C)c(=O)c2c1c1ccccc1n2C | 12.0% | 0.9% | . | ? | -6.7 | 1.1%
O=C(Cn1c(-c2cccs2)cc2cc(Cl)ccc21)N1CCN(c2ccccc2F)CC1 | . | -1.8% | -0.4% | 12.6µM* | . | .
COc1ccc(-c2ocnc2C(=O)Nc2ccccc2N2CCCCC2)cc1 | 9.6% | 8.2% | -0.7% | 31.6µM* | 2.4 | 0.1%
COC(=O)c1cc(OC)c(OC)cc1NC(=O)Nc1cccc(C(C)=O)c1 | -12.0% | 0.7% | -1.1% | . | -2.6 | -19.1%
CC1CCN(c2oc(-c3cccc4ccccc34)nc2C#N)CC1 | 12.0% | . | 2.6% | 5.62µM* | 7.1 | 3.8%
CCCn1c(SCC#N)nc2c(c1=O)C1(CCCC1)Cc1ccccc1-2 | ? | 2.8% | -1.1% | -18.5% | 0.5 | 3.8%
